# Assay outcomes: PubChem BioAssay, National Center for Advancing Translational Sciences (NCATS)
# SMN2 splice enh: qHTS Assay for Enhancers of SMN2 Splice Variant Expression. actives 2.8% (n = 210,000). HEK293 SMN2-luciferase splicing reporter, luminescence, 30-36 h. AID 1458, 2008. Potency, µM (highest dose often 46.1 µM), without a hit: at the highest dose activity change, positive = activation, usual class: activators; note: % of control where 0% means no effect; nearly all actives have a fitted effect of over 55% in size
#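 HEK293 cells carry an SMN2 […]–luciferase reporter in which exon 7 inclusion puts luciferase in frame. Cells were plated 10-12 h before compound addition, then incubated 30-36 h at 37C. ONE-Glo luminescence was read; sodium butyrate at 4.5 mM final served as control.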
# Rab9 promoter act: qHTS Assay for Rab9 Promoter Activators; Huh7 Rab9 promoter-luciferase reporter, luminescence, 24 h; Potency, µM (doses to about 9.22 µM), inactives show at the highest dose activation, negative = inhibition, usual class: activators; actives 2.8% (n = 320,000); AID 485297, 2010; note: % of control where 0% means no effect; nearly all actives have a fitted effect of over 60% in size
#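 Cells were plated at 1500 per well in reduced-serum medium with 10% FBS and left 2 h. Compound in DMSO was then added for 24 h at 37 °C. Reporter signal was read by luminescence after 10 min with luciferase detection reagent.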
# KinaseGlo FLuc: Counterscreen for Luciferase (Kinase-Glo TM) Inhibition; actives 0.28% (n = 200,000); Potency, µM (highest dose often 38.3 µM), without a hit: at the top dose activity change, negative = inhibition, actives largely listed as inhibitors; AID 1379, 2008; Kinase-Glo luciferase, ATP luminescence, 8 min; Luciferin 4-monooxygenase (Photuris pensylvanica), Q27757; note: % is set by controls: 0 for no effect and ±100 for the full control effect; nearly all actives have a fitted effect of over 60% in size
#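 Light output from Kinase-Glo luciferase with luciferin and 10 uM ATP in 50 mM imidazole pH 7.2, KCl, MgCl2, Tween 20, BSA; compound pin-delivered, 8-min ambient incubation, then luminescence read.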
# ELG1 genotoxic: qHTS screen for small molecules that induce genotoxicity in human embryonic kidney (HEK293T) cells expressing luciferase-tagged ELG1; HEK293T ELG1-luciferase reporter, luminescence, 16 h; Potency, µM (top dose mostly 46 µM), inactives show at the highest dose activity change, positive = activation, most hits filed as activators; actives 1.3% (n = 330,000); note: % of control where 0% means no effect; nearly all actives have a fitted effect of over 60% in size
#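 HEK293T cells expressing luciferase-tagged ELG1 were treated with compound or DMSO for 16 hr at 37°C. Luciferase activity was then read after 30 min with ONE-Glo at room temperature; rising signal flags genetic stress.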
# FLuc counter: qHTS profiling assay for firefly luciferase inhibitor/activator using purifed enzyme and Km concentrations of substrates (counterscreen for miR-21 project); purified FLuc, Km substrates, luminescence inhibition; Potency, µM (doses to about 57.5 µM), inactives show at the highest dose activity change, negative = inhibition, actives largely listed as inhibitors; actives 6.9% (n = 360,000); AID 588342, 2011;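 note: plate controls were vehicle for no effect and reference inhibitor for full effect; nearly all actives have a fitted effect of over 55% in size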
# Target sequence (P08659 whole entry, looked up): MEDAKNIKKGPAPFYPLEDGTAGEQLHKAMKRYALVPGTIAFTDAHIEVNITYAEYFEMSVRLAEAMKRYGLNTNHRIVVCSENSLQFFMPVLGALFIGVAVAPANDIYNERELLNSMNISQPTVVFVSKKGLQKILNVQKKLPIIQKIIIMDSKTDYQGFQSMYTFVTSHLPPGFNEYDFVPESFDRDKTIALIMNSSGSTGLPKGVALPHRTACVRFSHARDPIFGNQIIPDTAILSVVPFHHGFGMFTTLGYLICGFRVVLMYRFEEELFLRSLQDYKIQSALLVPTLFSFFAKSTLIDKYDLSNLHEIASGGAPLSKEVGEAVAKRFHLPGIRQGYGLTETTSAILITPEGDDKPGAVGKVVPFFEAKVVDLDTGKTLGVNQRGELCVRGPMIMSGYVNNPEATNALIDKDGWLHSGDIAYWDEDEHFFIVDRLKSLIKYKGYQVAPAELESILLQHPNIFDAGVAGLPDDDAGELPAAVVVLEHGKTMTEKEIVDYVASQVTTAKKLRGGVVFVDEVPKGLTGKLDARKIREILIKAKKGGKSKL
#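 Biochemical qHTS of compounds, final roughly 60 µM downward over six points, against 10 nM purified firefly luciferase using Km concentrations of substrates (10 uM D-luciferin, 10 uM ATP) in Tris acetate pH 7.5 buffer; luminescence output.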
# NPC1 prom act: qHTS Assay for NPC1 Promoter Activators | Huh7 NPC1 promoter luciferase reporter, 24 h | Potency, µM (doses to about 9.22 µM), for the others: at the top dose activation, actives largely listed as activators | actives 2.4% (n = 320,000); note: % of control where 0% means no effect; nearly all actives have a fitted effect of over 60% in size
#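 Compounds in DMSO were transferred onto Huh7 NPC1-luciferase reporter cells pre-incubated 2 h; after 24 h at 37 °C, Amplite reagent was dispensed and luminescence recorded 10 min later.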
# * marks the source's active call; other numbers are inactive results; ? = inconclusive; · = no result shown; ! = not active in a repeat; [ ] = another dose, or the depositor's remark. A selection: hits, their analogues and other compounds. The true share with any hit is near 7.3%. Calls come from the whole dose curve; as a rule, active = well fitted curve in the direction sought with a large enough effect; inconclusive = small, poorly fitted or top-dose-only effect, or another doubt; inactive = no such curve, though single readings can be large; an effect the other way counts as inactive or inconclusive. Potency is the fitted concentration of half-maximal effect.
SMILES,SMN2 splice enh,Rab9 promoter act,KinaseGlo FLuc,ELG1 genotoxic,FLuc counter,NPC1 prom act
Cc1ccc2ccccc2c1C,-1.4%,·,·,·,·,·
Cc1oc(/N=C/c2ccc3c(c2)OCO3)c(C#N)c1C,-0.3%,12.7%,-16.4%,?,1.69µM*,-3.0%
C/C=C/C/C=C/CCC(=O)[C@H]1O[C@H]1C(N)=O,-106.1%,·,·,·,·,·
COc1ccccc1N(CC(=O)NC1CCCCC1)C(=O)c1cnn(C(C)C)c1,4.5%,-1.8%,2.4%,0.8%,-0.1%,0.2%
N#CC(C(=O)C12CC3CC(CC(C3)C1)C2)c1nc2ccccc2[nH]1 (stereo not given),-33.2%,4.2%,-2.1%,0.6%,10.7µM*,-5.7%
CCN1C(=O)C(=Cc2ccc(C)s2)C(=O)N(CC)C1=S,20µM*,18.2%,-8.7%,?,?,?
O=C1/C(=C/c2ccc3c(c2)OCO3)N2CCC1CC2,18.0%,1.7%,-0.5%,1.1%,-11.2%,3.6%
COCCCOc1ccnc(CS(=O)c2nc3ccccc3[nH]2)c1C (stereo not given),·,2.82µM*,-4.6%[39.9 µM],14.3%,?,3.16µM*
O=C(CN1CCN(Cc2ccc(Cl)cc2)C1=O)N1CCC2(CC1)OCCO2,-7.1%,-3.2%,-3.8%,-0.8%,13.2%,-2.0%
Nc1nc(N)c(N=Nc2ccc([As](=O)(O)O)c(O)c2)c(N)n1,-14.2%[9.22 µM],·,-4.1%[7.66 µM],·,·,·
Cc1cccc(NC(=O)CSc2ccc(-c3ccco3)nn2)c1,-37.2%,13.9%,1.5%,-1.1%,26.9µM*,0.7%
COc1ccc(N=Cc2c(O)n(Cc3ccccc3)c(=S)[nH]c2=O)c(OC)c1,·,?,·,?,1.2µM*,?
O=C(O)C(Cl)Br (stereo not given),-1.7%,·,·,·,·,·
CC(C)c1nccn1Cc1ccc(Cl)cc1Cl,-34.1%[9.22 µM],·,-5.3%[7.66 µM],·,·,·
O=C(N/N=C/c1c(O)n(Cc2ccco2)c(=O)[nH]c1=O)c1ccccc1O,·,-0.6%,·,-0.2%,15.1µM*,1.8%
O=C1N=C(N2CCCCC2)SC1=C1CCCCC1,28.6%,2.82µM*,-15.2%,16.4µM*,13.5µM*,?
COc1ccc(/C=C2\Oc3cc(OC(=O)N4CCOCC4)ccc3C2=O)c(OC)c1,·,1.0%,·,-5.1%,?,2.8%
O=c1[nH]c(=S)[nH]c(O)c1N=Nc1ccc(SC(F)F)cc1,·,3.16µM*,·,6.51µM*,1.2µM*,3.16µM*
CC(C)[C@@H](Br)C(=O)NCC(=O)O,-8.1%[9.22 µM],·,-4.4%[7.66 µM],·,·,·
O=C(O)[C@H](Cc1cnc[nH]1)N1C(=O)c2ccccc2C1=O,-3.0%[9.22 µM],·,-1.2%[7.66 µM],·,·,·
Cc1ccc(-c2cc(-c3ccccc3)cc(-c3ccccc3)[n+]2-c2ccccc2C(=O)O)cc1,·,-4.1%,·,-2.2%,9.5%,0.6%
CN(C)C(=O)Oc1ccc2c(c1)O/C(=C\c1ccc(Cl)cc1)C2=O,·,4.47µM*,·,?,?,?
Cc1ccc(CSc2ncccc2C(=O)O)cc1,?,0.8%,-4.0%,?,16.9µM*,-1.4%
COc1ccccc1N(CC(=O)NC1CCCC1)C(=O)c1cnn(C(C)C)c1,?,?,1.0%,11.1%,15.1µM*,?
Cc1ccc(-c2nc3ccc(Cl)cc3n2OC(=O)N(C)C)cc1,-15.0%,3.16µM*,-3.8%,2.91µM*,?,3.16µM*
CN1C(=O)C(=Cc2ccc(N3CCCCCC3)o2)C(=O)N(C)C1=S,19.8%,?,-13.1%,?,10.7µM*,?
CC(=O)C1=NOC(CNc2ncc(C(F)(F)F)cc2Cl)C1 (stereo not given),18.4%,?,2.6%,?,26.9µM*,18.4%
